Most compounds without a hit are left out; they make up all but 4% or so of the library.
Shn3 3UTR inh = reduces Shn3 3'UTR luciferase signal in osteoblasts; 360,000 compounds, 0.52% hits; Clone20 osteoblast Shn3 3'UTR firefly luciferase, 24 h; inhibition, % at 12.5 µM;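 active = mean inhibition of at least 75% with every replicate also reaching 75%; inconclusive = mean inhibition at least 75% but some replicate below; inactive = mean inhibition below 75%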;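 also: 0% = median of neutral control wells and 100% = pilot-screen positive control compound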
CSC inhib = blocks cancer stem cells; 300,000 compounds, 1.1% hits; cancer stem cell-like cells viability, luminescence; inhibition, % at 7.5 µM; in the data active = inhibition above about 75%; inconclusive = no clear call, values can overlap the other calls; tested in HMLE shEcad cells
Beta apoptosis = blocks beta cell apoptosis; protection from apoptosis, % (test concentration not listed); INS-1E cytokine-induced death, ATP luminescence, 48 h; percent of positive-control rescue, neutral wells zero; 300,000 compounds, 0.8% hits;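 active = Every replicate reaches about 75%, or at least half do and their mean reaches it too, limit read from the data; inconclusive = At least half of replicates reach the limit but their mean does not; inactive = Under half of replicates reach the limit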;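 also: 0% = cytokine-treated negative control wells and 100% = positive control rescue; higher means more ATP so stronger rescue from cytokine killing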
Mdm2-MdmX inh = human Mdm2/MdmX binding inhibition; O15151+Q00987; SaOS-2 split-luciferase Mdm2/MdmX complementation, luminescence; inhibition, % at 8 µM; 330,000 compounds, 3% hits; AID 485346;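 active = inhibition of at least 50% at 8 µM in the primary screen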
Target sequence (O15151 whole entry, looked up): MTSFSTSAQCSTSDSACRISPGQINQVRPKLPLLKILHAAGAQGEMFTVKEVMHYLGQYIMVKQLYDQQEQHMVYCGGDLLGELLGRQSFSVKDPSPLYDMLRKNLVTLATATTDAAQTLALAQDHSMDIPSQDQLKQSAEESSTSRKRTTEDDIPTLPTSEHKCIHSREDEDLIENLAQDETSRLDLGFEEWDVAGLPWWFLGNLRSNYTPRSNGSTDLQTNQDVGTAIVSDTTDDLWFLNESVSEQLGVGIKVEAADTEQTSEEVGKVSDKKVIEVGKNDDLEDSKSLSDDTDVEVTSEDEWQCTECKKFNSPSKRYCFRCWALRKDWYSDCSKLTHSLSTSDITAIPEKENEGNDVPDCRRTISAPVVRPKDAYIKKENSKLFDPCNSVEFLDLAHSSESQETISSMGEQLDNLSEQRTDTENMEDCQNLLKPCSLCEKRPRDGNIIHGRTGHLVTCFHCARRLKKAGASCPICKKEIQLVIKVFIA
Target sequence (Q00987 whole entry, looked up): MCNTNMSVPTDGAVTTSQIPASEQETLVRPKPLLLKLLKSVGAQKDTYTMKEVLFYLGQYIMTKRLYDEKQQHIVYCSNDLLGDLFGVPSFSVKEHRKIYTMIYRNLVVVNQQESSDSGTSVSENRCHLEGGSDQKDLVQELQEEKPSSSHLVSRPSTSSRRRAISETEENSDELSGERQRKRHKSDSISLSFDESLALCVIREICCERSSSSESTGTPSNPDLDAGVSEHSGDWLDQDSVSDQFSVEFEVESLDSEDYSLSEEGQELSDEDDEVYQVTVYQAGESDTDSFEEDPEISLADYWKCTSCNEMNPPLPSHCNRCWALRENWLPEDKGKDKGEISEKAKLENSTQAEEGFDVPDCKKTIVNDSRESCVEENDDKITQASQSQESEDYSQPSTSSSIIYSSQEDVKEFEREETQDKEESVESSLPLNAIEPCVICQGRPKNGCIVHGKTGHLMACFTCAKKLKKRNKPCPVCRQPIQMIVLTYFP
PAX8 reporter = PAX8 transcriptional activity inhibition | 360,000 compounds, 1.2% hits | inhibition, % at 12.6 µM | RMG-I TPO-luciferase reporter, SteadyGlo, 24 h;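 active = mean replicate inhibition at least 60% with every replicate also reaching 60%; inconclusive = only one of the two criteria is met; inactive = mean below 60% and not all replicates reaching 60%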;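 also: luciferase light reporting Pax8 driven TPO promoter activity; plate controls were median of neutral control wells for no effect and mitoxantrone controls for full effect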
Gli-Sufu block = antagonists of Gli-Sufu signaling | 340,000 compounds, 0.74% hits | Sufu-KO-LIGHT fibroblasts, Gli luciferase reporter luminescence | inhibition, % at 5 µM;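 active = inhibition above about 55%, limit read from the data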;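 also: 0% = DMSO-treated cells and 100% = wells with medium but no cells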
Mdm2 MdmX conf = confirmation of human Mdm2/MdmX interaction inhibitors; Mdm2-MdmX binding, luminescent assay; AID 489028; inhibition, % at 8 µM; shares compounds with Mdm2-MdmX inh; 10,000 compounds, 55% hits; in the data active = inhibition above about 40%
FLuc counter = full-length luciferase inhibition in Mdm2/MdmX counter-screen; shares compounds with Mdm2-MdmX inh; SaOS-2 full-length luciferase counterscreen, luminescence; 6,200 compounds, 77% hits; inhibition, % at 8 µM;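 active = mean inhibition at 8 µM reaching about 37%, which flags the compound as non-specific, limit read from the data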;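 also: p53-null SaOS-2 cells with luciferase driven by a doxycycline-inducible promoter; compound on cells about two nights before reading with doxycycline added after day one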
Numbers without * were called inactive.

Screening COc1ccc(C(=O)Nc2ccccc2C(=O)NC(C(=O)NCc2ccco2)C(C)C)cc1 (stereo unspecified) returned Shn3 3UTR inh -9, CSC inhib 7, Beta apoptosis 11, Mdm2-MdmX inh 74*, Gli-Sufu block 0 and Mdm2 MdmX conf -9.
Screening CCOc1cc(N2CCOCC2)c(OCC)cc1NC(=O)c1[nH]c(C)c(C(C)=O)c1C returned Shn3 3UTR inh -8, Beta apoptosis 2, Mdm2-MdmX inh 56*, PAX8 reporter -27, Gli-Sufu block 19, Mdm2 MdmX conf 38 and FLuc counter 86*.
`N=c1c(S(=O)(=O)c2ccc(Cl)cc2)cc2c(=O)n3ccccc3nc2n1CCc1ccccc1` gave Shn3 3UTR inh 4, CSC inhib 19, Beta apoptosis 3, Mdm2-MdmX inh 63*, Mdm2 MdmX conf 37 and FLuc counter 25.
Cc1nn(CC(=O)NCc2cccc3ccccc23)c(=O)c2ccccc12 was read as Shn3 3UTR inh 8, CSC inhib 27, Beta apoptosis 0, Mdm2-MdmX inh 85*, PAX8 reporter -25, Gli-Sufu block 1, Mdm2 MdmX conf 48* and FLuc counter 64*.
For Cc1ccc(NC(=S)N=Nc2c(O)[nH]c3ccccc23)cc1 the results were Shn3 3UTR inh 42, CSC inhib 53, Mdm2-MdmX inh 65*, PAX8 reporter 11, Gli-Sufu block -61, Mdm2 MdmX conf 52* and FLuc counter 67*.
C/C=C/c1ccc([C@H]2[C@H](CO)N(C(=O)c3cnccn3)C23CN(C(=O)C2CC2)C3)cc1 was read as PAX8 reporter 5.
CC(=O)NS(=O)(=O)c1ccc(NC(=O)c2cccc(S(=O)(=O)N3CCc4ccccc43)c2)cc1 was read as Shn3 3UTR inh 3, CSC inhib -1, Beta apoptosis -1, Mdm2-MdmX inh -4, PAX8 reporter 7 and Gli-Sufu block -1.
`CN1[C@@H]2c3ccc(-c4ccncc4)c(=O)n3C[C@@H]2[C@@H](CO)[C@@H]1C(=O)N1CCc2ccccc2C1` gave PAX8 reporter 0.
O=C(Nc1ccc(Cl)cc1Cl)NC1CCCC1 was read as Shn3 3UTR inh -32, CSC inhib 10, Beta apoptosis 3, Mdm2-MdmX inh 0, PAX8 reporter -55 and Gli-Sufu block -13.
`COc1ccc(NS(=O)(=O)c2cccs2)cn1` gave Shn3 3UTR inh 5, CSC inhib -7, Beta apoptosis -6, Mdm2-MdmX inh 79*, PAX8 reporter 10, Gli-Sufu block 0 and Mdm2 MdmX conf 12.
CCCC(=O)Nc1ccc2c(c1)C(=O)N(C)[C@@H]1CC[C@H](CC(=O)NCc3ccccc3Cl)O[C@H]1CO2 was read as PAX8 reporter 25.
`C[C@H](CO)N1C[C@H](C)[C@H](CN(C)Cc2ccc(C(F)(F)F)cc2)OCCCC[C@H](C)Oc2ccc(NC(=O)CCCN(C)C)cc2C1=O` gave PAX8 reporter 28.
`COc1cccc(S(=O)(=O)N[C@@H]2CC[C@H](CC(=O)NCc3ccc(Cl)cc3)O[C@@H]2CO)c1` gave PAX8 reporter 23.
`COC(=O)[C@]1(C)N[C@H](c2ccc(-c3ccc(Cl)c(Cl)c3)c(OC)c2)[C@@H]2C(=O)N(C)C(=O)[C@@H]21` gave Shn3 3UTR inh 12, CSC inhib 69, Beta apoptosis -4, Mdm2-MdmX inh 65*, PAX8 reporter 26, Gli-Sufu block 5, Mdm2 MdmX conf 40* and FLuc counter 49*.
`COc1ccc(CN(C)C[C@H]2Oc3ccc(NS(=O)(=O)c4ccc(C)cc4)cc3C(=O)N([C@H](C)CO)C[C@@H]2C)cc1` gave PAX8 reporter 6.
For CNc1cc(-n2nc(C)cc2-c2ccccc2)ncn1 the results were Shn3 3UTR inh 2, CSC inhib -12, Beta apoptosis -2, Mdm2-MdmX inh 15, PAX8 reporter 11 and Gli-Sufu block -5.
Screening N/C(=N\OC(=O)c1cccc(Cn2cc(C(F)(F)F)ccc2=O)c1)c1ccc(Cl)cc1 returned Shn3 3UTR inh 15, CSC inhib 4, Beta apoptosis 113*, Mdm2-MdmX inh 76*, PAX8 reporter -19, Gli-Sufu block 0, Mdm2 MdmX conf 47* and FLuc counter 83*.
`COc1cc(/C=C/C(=O)N2CCC=CC2=O)cc(OC)c1OC` gave Shn3 3UTR inh 38, CSC inhib 36, Beta apoptosis 8, Mdm2-MdmX inh 100*, PAX8 reporter 105*, Gli-Sufu block -2, Mdm2 MdmX conf 63* and FLuc counter 27.
For CN1C(=O)/C(=C/c2cccc(Cl)c2)Sc2ccc(C(=O)N3CCCC3)cc21 the results were CSC inhib -10, Beta apoptosis 6, Mdm2-MdmX inh 73*, PAX8 reporter 35, Gli-Sufu block 6 and Mdm2 MdmX conf 13.
`O=C(C1CC1)N1CCCCN2[C@H](C1)[C@H](c1ccc(C#CC3CCCC3)cc1)[C@@H]2CO` gave PAX8 reporter 33.
`Cc1ccccc1C(=O)Nc1cccc(NC(=O)Cn2cnc3c(=O)n(C)c(=O)n(C)c32)c1` gave Shn3 3UTR inh 18, CSC inhib -5, Beta apoptosis 10, Mdm2-MdmX inh 51*, Gli-Sufu block 32 and Mdm2 MdmX conf 34.
For Cc1ccc(NC(=O)CNC(=O)c2ccc(Oc3ccccc3)cc2)nc1 the results were Shn3 3UTR inh -4, CSC inhib 5, Mdm2-MdmX inh -10, PAX8 reporter -5 and Gli-Sufu block -3.
Screening N#CC1=C(N)Oc2cc(N)ccc2C1c1cccc(F)c1 (stereo unspecified) returned Shn3 3UTR inh 4, CSC inhib 50, Beta apoptosis 6, Mdm2-MdmX inh 54*, PAX8 reporter 25, Gli-Sufu block 2, Mdm2 MdmX conf 44* and FLuc counter 65*.
`O=C(C[C@H]1CC[C@H](NC(=O)Nc2ccc(C(F)(F)F)cc2)[C@H](CO)O1)NCc1cc(F)cc(F)c1` gave PAX8 reporter -3.
Oc1ccccc1C1Nc2cccc3cccc(c23)N1 was read as Shn3 3UTR inh 4, CSC inhib 0, Beta apoptosis 3, Mdm2-MdmX inh 1 and Gli-Sufu block 27.
O=C(C1CCCN(c2ncnc3c2nc2n3CCCCC2)C1)N1CCN(c2ccc(Cl)cc2)CC1 (stereo unspecified) was read as Shn3 3UTR inh 40, CSC inhib 69, Beta apoptosis 10, Mdm2-MdmX inh 39, PAX8 reporter 52 and Gli-Sufu block -2.

Screens: PubChem, several laboratories
